# High-throughput results: PubChem, National Center for Advancing Translational Sciences (NCATS)
# Rab9 promoter act = qHTS Assay for Rab9 Promoter Activators. Huh7 Rab9 promoter-luciferase reporter, luminescence, 24 h. Potency, µM (highest dose often 9.22 µM), most hits filed as activators. 320,000 tested, 2.8% active; note: nearly all actives have a fitted effect of over 60% in size
#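 Huh7 reporter line, Rab9 promoter upstream of luciferase. Compound exposure 24 h at 37 °C in reduced-serum medium with 10% FBS. Read-out: luminescence.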
# SMN2 splice enh = qHTS Assay for Enhancers of SMN2 Splice Variant Expression; HEK293 SMN2-luciferase splicing reporter, luminescence, 30-36 h; Potency, µM (doses to about 46.1 µM), most hits filed as activators; 210,000 tested, 2.8% active; AID 1458, 2008; note: nearly all actives have a fitted effect of over 55% in size
#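 HEK293 cells carry an SMN2 minigene-luciferase reporter in which exon 7 inclusion puts luciferase in frame. Cells were seeded at 2000 cells/well, attached for 10-12 hours, then exposed to compounds for 30-36 hours at 37C before ONE-Glo luminescence.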
# FLuc modulator = qHTS profiling assay for firefly luciferase inhibitor/activator using purifed enzyme and Km concentrations of substrates (counterscreen for miR-21 project); purified FLuc, Km substrates, luminescence inhibition; AID 588342, 2011; 360,000 tested, 6.9% active; Luciferin 4-monooxygenase (Photinus pyralis), P08659; Potency, µM (doses to about 57.5 µM), usual class: inhibitors; note: nearly all actives have a fitted effect of over 55% in size
# Target sequence (P08659 whole entry, looked up): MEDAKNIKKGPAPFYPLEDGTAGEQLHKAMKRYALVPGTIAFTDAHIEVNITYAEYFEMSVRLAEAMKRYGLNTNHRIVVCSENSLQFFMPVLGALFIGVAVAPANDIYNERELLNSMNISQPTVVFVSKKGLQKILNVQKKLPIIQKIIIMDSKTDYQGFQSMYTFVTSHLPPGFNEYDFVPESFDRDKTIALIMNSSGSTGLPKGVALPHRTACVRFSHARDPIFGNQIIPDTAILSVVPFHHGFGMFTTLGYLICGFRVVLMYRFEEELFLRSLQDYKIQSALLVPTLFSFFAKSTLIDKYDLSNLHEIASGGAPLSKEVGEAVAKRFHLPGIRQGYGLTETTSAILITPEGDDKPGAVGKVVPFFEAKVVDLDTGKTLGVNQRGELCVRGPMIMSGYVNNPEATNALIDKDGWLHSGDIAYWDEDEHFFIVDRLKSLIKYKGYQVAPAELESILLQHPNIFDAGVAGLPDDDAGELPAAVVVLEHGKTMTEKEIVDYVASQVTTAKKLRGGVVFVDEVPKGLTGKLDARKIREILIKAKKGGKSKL
#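 Purified P. pyralis luciferase (10nM final) with 10uM D-luciferin and 10uM ATP (Km levels) in 50mM Tris acetate pH 7.5, 10mM Mg acetate, 0.01% Tween-20, 0.05% BSA; qHTS 6-point titration, ~60 µM downward; luminescence read.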
# NPC1 prom act = qHTS Assay for NPC1 Promoter Activators. AID 485313, 2010. Huh7 NPC1 promoter luciferase reporter, 24 h. Potency, µM (series often up to 9.22 µM), hits mostly activators. 320,000 tested, 2.4% active; note: nearly all actives have a fitted effect of over 60% in size
#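 Luminescence read-out of NPC1 promoter-driven luciferase in stably transfected Huh7 cells; compounds delivered in DMSO and left 24 h at 37C, 5% CO2, qHTS titration format.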
# ELG1 genotox = qHTS screen for small molecules that induce genotoxicity in human embryonic kidney (HEK293T) cells expressing luciferase-tagged ELG1. HEK293T ELG1-luciferase reporter, luminescence, 16 h. Potency, µM (doses to about 46 µM), most hits filed as activators. 330,000 tested, 1.3% active; note: nearly all actives have a fitted effect of over 60% in size
#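 Genotoxic stress is detected as increased luminescence from luciferase-tagged ELG1 in HEK293T cells, measured with ONE-Glo after a 16 hr treatment at 37 °C.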
# Hits are given with their value; - = inactive; ? = inconclusive; . = no result given; [ ] = remark or other dose. Hits are enriched below; roughly 7.5% of the tested compounds scored in any of these assays. Calls come from the whole dose curve; as a rule, active = well fitted curve in the direction sought with a large enough effect; inconclusive = small, poorly fitted or top-dose-only effect, or another doubt; inactive = no such curve, though single readings can be large; an effect the other way counts as inactive or inconclusive.
SMILES,Rab9 promoter act,SMN2 splice enh,FLuc modulator,NPC1 prom act,ELG1 genotox
CCOc1ccccc1NC(=O)CCNS(=O)(=O)c1cccc2nsnc12,-,.,-,-,-
CCC(=O)NC(=S)Nc1ccc2oc(-c3ccc(OC)cc3)nc2c1,?,7.94µM,-,2µM,16.4µM
COc1cc2[nH]c(C(=O)Nc3ccc4c(c3)OCCO4)cc2c(OC)c1OC,-,.,8.49µM,-,?
CC1=C/C(=C(/c2cc(C)c(O)c(Br)c2)c2ccccc2S(=O)(=O)O)C=C(Br)C1=O,-[1.84 µM],.,15µM,-,-
Cc1[nH]n(-c2ccccc2)c(=O)c1C(c1ccccc1C(=O)O)c1c(C)[nH]n(-c2ccccc2)c1=O,-,-,-,-,-
Oc1cc(Br)ccc1C=Nc1ccc(N2CCCCC2)cc1,-,.,1.2µM,-,-
CCOc1ccc(CC(=O)NCCc2sc3nc(-c4ccc(F)cc4)nn3c2C)cc1,.,.,-,.,.
Cc1ccsc1C(=O)OCC(=O)c1ccc[nH]1,2.8µM,.,13µM,?,?
O=C(Cc1ccc(S(=O)(=O)N2CCOCC2)s1)Nc1cc(C(F)(F)F)ccc1N1CCCC1,-,.,-,-,-
CC(NC(=O)/C(=C/c1ccc(OC(F)F)cc1)c1ccccc1)c1ccccc1 (centres undefined),-,-,-,-,-
COc1ccc(Cn2c(C3CC3)nc3ccc(NC(=O)C4CC4)cc3c2=O)cc1,1.58µM,11.2µM,4.26µM,1.41µM,2.59µM
Cc1ccc2nc(N/N=C/c3ccco3)cc(C)c2c1,2.5µM,.,2.7µM,2.8µM,-
O=C(CCn1c(=O)oc2ccccc21)NCCCN1CCOCC1,-,.,-,-,-
COc1ccc(CNc2ncnc3c2cnn3-c2ccc(C)c(C)c2)cc1,.,.,-,.,.
CCOc1ccc(CNC(=O)c2ccc3c(c2)nc2n3CCCCC2)cc1,.,.,12µM,.,.
CCCc1cc(=O)[nH]c(SCC(=O)Nc2nc3ccc(OCC)cc3s2)n1,-,.,?,-,-
Cc1ccc(C(=O)CSc2nnc(N)s2)c(C)c1,2.5µM,16µM,17µM,3.2µM,15µM
O=C(Nc1ccc(F)cc1F)c1ccc(-c2ccccc2)s1,.,-,-,.,.
CN(C(=O)c1cccc(C#N)c1)c1nnc(-c2ccncc2)s1,-,-,-,-,-
O=C1N/C(=N\N=C\c2ccccn2)SC1Cc1cccc(SC(F)F)c1 (centres undefined),-,-,15.1µM,-,-
CCC1CN(C(=O)N2CCC(C(=O)N3CCN(c4cc(C)ccc4C)CC3)CC2)c2ccccc2O1 (centres undefined),.,.,1.9µM,.,.
Cc1cccc(-n2c(-c3ccncc3)n[nH]c2=S)c1C,-,-,-,-,-
O=C(COC(=O)CC1CCCC1)Nc1ccc(Cl)cc1,-,.,30.1µM,-,-
O=C(Cc1cccs1)NCc1cccc(Br)c1,-,.,?,?,?
Cc1ccc(CNC(=O)C2(S(=O)(=O)c3ccc(C)cc3)CC2)cc1,-,.,-,-,-
SMILES,Rab9 promoter act,SMN2 splice enh,FLuc modulator,NPC1 prom act,ELG1 genotox
CC(=O)NC(=S)Nc1ccc(NC(=O)COc2ccc(C(C)C)cc2)cc1,-,-,-,-,-
Cc1ccc(N(CC(C)C)S(=O)(=O)c2nnc(NC(=O)C(C)C)s2)cc1,.,.,-,.,.
COc1ccc(-c2noc(CSc3nnc(-c4ccccc4)n3C)n2)cc1,-,-,21µM,-,-
O=S(=O)(c1ccc(-n2cnnn2)cc1)N1CCN(c2cccc(Cl)c2)CC1,.,-,-,.,.
O=C(NNC(=S)Nc1ccccc1)Nc1ccccc1,-,5.6µM,?,-,-
Cc1ccccc1CN1c2ccccc2-c2nc(SCC(N)=O)ncc2S1(=O)=O,.,.,-,.,.
COc1ccccc1C1=NOC(CN2C(=O)c3ccccc3S2(=O)=O)C1 (centres undefined),4µM,.,8.5µM,2.8µM,?
O=C1CC2C(CC(OC(=O)c3ccc(-c4ccccc4)cc3)C2CO)O1 (centres undefined),?,?,12µM,-,?
CCOC(=O)N/N=C/C=C/c1ccccc1,?,11.2µM,?,?,?
CCCn1c(-c2cc(OC)c(OC)c(OC)c2)nc2nc3ccccc3nc21,-,?,-,-,-
Cc1cc(NC(=O)COC(=O)c2ccc(S(=O)(=O)N3CCCc4ccccc43)cc2)no1,-,-,-,-,-
COc1ccccc1N=C(C)C1=C(O)CSC1=O,-,-,-,-,-
O=C(CCNC(=O)Cn1ccc2ccccc2c1=O)NCCCN1CCN(c2ccc(F)cc2)CC1,-,-,-,-,-
O=C(/C=C/c1ccco1)NC(=S)Nc1cccc(-c2nc3ccccc3o2)c1,-,-,?,-,-
Cc1ccccc1-c1nnc(-c2ccccc2C)o1,?,22µM,6.7µM,?,?
O=[N+]([O-])c1ccc2nc(-c3ccccc3)n(OCc3ccc(Cl)cc3)c2c1,-,-,?,-,-
O=C(c1ccccc1)c1c[nH]c2cc3c(cc2c1=O)OCCO3,?,22µM,?,-,-
O=c1c2[nH]c3ccccc3c2ncn1C1CCCCC1,?,-,?,4.47µM,?
Clc1ccc(SCCN2CCNCC2)cc1,-,.,-,-,-
CC1=C/C(=C(/c2ccc(O)c(C)c2)c2ccccc2S(=O)(=O)O)C=CC1=O,-,.,?,-,-
CCCOc1ccc(/C=N/Nc2ccc(C(=O)O)cc2)c(OCCC)c1,?,-,5.36µM,-,?
CCCOc1ccc2cc(-c3ccccn3)c(=O)oc2c1,0.45µM,0.79µM,0.24µM,?,?
c1ccc(OCCSc2nnc3sc4ccccc4n23)cc1,0.316µM,-,0.426µM,0.355µM,?
Cc1csc2nc(CNS(=O)(=O)c3ccc(-c4ccccc4)cc3)cn12,-,-,-,-,-
CCC(=O)Nc1ccc2c(c1)ncn2-c1ccc(C)cc1,2.51µM,8.91µM,8.49µM,2.24µM,?
COc1ccccc1-c1cc(C(=O)N2CCCc3ccccc32)no1,-,-,?,-,-
CCOC(=O)c1ccc(N2C(=O)CC(C3CCCO3)C2=O)cc1 (centres undefined),-,-,-,-,-
COc1ccc(Cl)cc1C(=O)NCc1ccco1,-,.,-,-,-
